Data as given in PubChem BioAssay AID588849 (Broad Institute, 2011).
Results with a measured potency or affinity are listed apart. Active and inactive are the calls of the source. The rule behind the calls is not given here.

Target: CAAX prenyl protease 2 (Homo sapiens) (UniProt Q9Y256)
Experiment: human Rce1 protease inhibitors, dose response, biochemical, yeast membranes, quenched-peptide fluorescence, cherry-pick (AID 588849)
Settings: yeast membrane fractions expressing human Rce1, quenched-peptide fluorescence, 4 h; series mostly up to 10 µM

Chain of CAAX prenyl protease 2 (Homo sapiens) (Q9Y256 whole entry, looked up): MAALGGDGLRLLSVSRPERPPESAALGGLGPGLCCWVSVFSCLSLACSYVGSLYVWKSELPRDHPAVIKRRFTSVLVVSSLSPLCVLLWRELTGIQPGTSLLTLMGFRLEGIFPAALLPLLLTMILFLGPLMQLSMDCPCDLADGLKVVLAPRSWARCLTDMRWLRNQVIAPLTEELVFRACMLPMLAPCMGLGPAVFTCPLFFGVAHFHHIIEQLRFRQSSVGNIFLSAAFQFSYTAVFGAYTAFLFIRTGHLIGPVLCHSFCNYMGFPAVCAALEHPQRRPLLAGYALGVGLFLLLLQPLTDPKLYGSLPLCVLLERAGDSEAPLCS

## c1ccc(CCCN2CCN(CCOC(c3ccccc3)c3ccccc3)CC2)cc1
  outcome: inactive

## Cc1ccc(-c2cc(-c3ccccc3)cc(-c3ccccc3)[n+]2-c2ccccc2)cc1
  outcome: inactive

## Clc1ccc(C[n+]2c(-c3ccccc3)cc(-c3ccccc3)cc2-c2ccccc2)cc1
  outcome: inactive

## C=CC[N+]1(C)CC[C@]23c4c5ccc(O)c4O[C@H]2C(=O)CC[C@@]3(O)[C@H]1C5 (some centres undefined)
  outcome: inactive

## CN1CC(C(=O)c2ccc(Cl)cc2)C(c2ccc(Cl)cc2Cl)C1 (centres undefined)
  outcome: inactive

## Cc1ccnc(-n2c(-c3ccco3)nc3ccccc3c2=O)c1
  outcome: inactive

## Cc1nccc2c1[nH]c1ccccc12
  outcome: inactive

## CN1CCN(c2ccc([N+](=O)[O-])c(Sc3nncn3C)c2)CC1
  outcome: inactive

## COCCCn1c(N)c(C(=O)NCc2ccco2)c2nc3ccccc3nc21
  outcome: inactive

## Cc1ccc(-c2nc3ccc(C)cn3c2CC(=O)N(C)C)cc1
  outcome: inactive

## CCOC(=O)[C@@H]1[C@H]2COc3ccc(Br)cc3[C@@H]2N2C(=O)N(c3cccc(C)c3)C(=O)[C@]12C
  outcome: inactive

## Cc1oc(-c2cccs2)nc1CSCC(=O)N1CCC2(CC1)OCCO2
  outcome: inactive

## COc1ccc2c3c([nH]c2c1)C(C)=NCC3
  outcome: inactive

## C=CCn1c(O)c(C(CC)=Nc2ccc(N(CC)CC)cc2)c(=O)[nH]c1=O
  outcome: inactive
